# Screening data deposited in PubChem BioAssay by several laboratories.
# Sampled rows, rich in hits. Any-hit rate of the full collection: about 4.9%.
# MPTP block = permeability transition pore inhibition; isolated mouse mitochondria, Ca2+ swelling absorbance, 30 min; 360,000 tested, 1.4% active; inhibition, % at 10 µM; AID 602449;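 active means inhibition of 50% or more, scaled per plate between neutral and stimulator controls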;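 further: 0% = DMSO wells given calcium and 100% = 1 mM EGTA wells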
# HSP90 inh = HSP90 refolding inhibition in rabbit reticulocyte lysate; luciferase refolding luminescence, 3 h; 290,000 tested, 0.91% active; inhibition, % at 5.6 µM;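 active means inhibition above the screen-wide mean plus 3 SD, computed separately per campaign, cut at about 16% in these data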;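 further: 0% = DMSO wells and 100% = 60 µM geldanamycin wells; inhibitors lower the luminescence because luciferase stays unfolded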
# HSF-1 act = increases HSF-1 driven luciferase reporter signal; NIH3T3-HGL HSF-1 luciferase reporter, MG132, 8 h; 100% = twice DMSO control signal; activation, % at 9 µM; 300,000 tested, 1.7% active; AID 504408;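 active means mean replicate activation of at least 50% with a set share of replicates each reaching 50%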;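 further: 0% = median of the neutral control wells and 100% = twice that signal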
# HSF1 inh = HSF1 inhibition | activity change, negative = inhibition, % at 7.5 µM (by protocol) | NIH3T3-HGL HSE-luciferase, MG132-induced, luminescence 8 h; hits give low values | 300,000 tested, 0.77% active | AID 2098;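 active means more than half of replicate wells show activity change below -50%, luminescence cut by over half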;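 further: luciferase reports HSF-1 transcriptional activity via heat shock element; 0% = median of DMSO wells and -100% = zero luminescence signal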
# Platelet DG rel = platelet dense granule release activity. human platelet-rich plasma, SFLLRN dense granule ATP release, luminescence. inhibition, %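 (compounds screened at 7.5 µM in platelet-rich plasma)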. 300,000 tested, 0.22% active. AID 1663;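 active means mean replicate score, as percent of positive control, at or above 50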
# dFosB act-1 = activators of mouse delta FosB homodimer | activation, % at 25 µM | 340,000 tested, 0.99% active | purified delta FosB, TAMRA-CDK5 oligo fluorescence polarization; percent of positive-control signal above neutral wells | AID 493131;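 active means mean activation above about 17%, with every replicate also reaching it, limit read from the data, passing the limit was not always enough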
# Target sequence (P13346 whole entry, looked up): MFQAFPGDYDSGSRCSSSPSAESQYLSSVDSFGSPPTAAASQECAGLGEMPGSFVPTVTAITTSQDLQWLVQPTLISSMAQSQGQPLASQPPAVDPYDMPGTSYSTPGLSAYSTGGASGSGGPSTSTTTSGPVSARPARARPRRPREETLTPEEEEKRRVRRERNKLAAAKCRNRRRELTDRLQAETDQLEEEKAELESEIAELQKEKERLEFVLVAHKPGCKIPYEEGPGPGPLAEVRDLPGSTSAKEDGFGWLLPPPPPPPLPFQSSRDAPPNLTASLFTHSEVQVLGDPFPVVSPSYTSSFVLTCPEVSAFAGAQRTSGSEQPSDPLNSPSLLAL
# dFosB act-2 = delta FosB (mouse) homodimer activation | 2,400 tested, under 10 active | AID 588690 | shares compounds with dFosB act-1 | activation, % at 24.9 µM | purified delta FosB, TAMRA-CDK5 oligo fluorescence polarization; normalised: neutral wells 0, positive control 100;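 active means highest replicate activation at or above 34% and every replicate reaching that threshold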;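 further: higher polarization means more probe DNA bound by delta FosB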
# * marks the source's active call; other numbers are inactive results; . = no result given.
SMILES,MPTP block,HSP90 inh,HSF-1 act,HSF1 inh,Platelet DG rel,dFosB act-1,dFosB act-2
CC/C(=N\NC(=O)CSCc1ccccc1Br)c1ccc2c(c1)OCCO2,6,-2,6,3,2,20*,0
O=C1NC(Cc2ccc(O)cc2)c2nc3ccc(F)cc3c(=O)n2-c2cc(Cl)ccc21 (configuration not stated),-1,.,.,.,.,-11,.
O=C(NNC(=O)c1sc2cccc(Cl)c2c1Cl)Nc1ccccc1,2,2,-24,-7,-4,76*,0
Cc1cccc(-n2c(Cc3cc(=O)[nH]c(=O)[nH]3)nnc2SCC(=O)N2CCc3ccccc32)c1,0,2,-5,3,14,38*,-2
CCOc1ccc(CNC(=O)Cn2nc(C)c3c(C)n(-c4ccc(C)cc4)nc3c2=O)cc1,0,4,4,-1,-3,59*,6
CCOC(=O)N1CCC(N2CCCC(C(=O)c3ccccc3OC)C2)CC1 (configuration not stated),1,0,-5,5,10,-1,.
Cc1nc2c(sc(=S)n2Cc2ccco2)c(=O)n1CC(=O)Nc1cc(F)ccc1F,2,-1,26,10,1,103*,2
CCc1ccc(NC(=O)CSc2nc(N)c(NC(=O)c3ccc(F)c(F)c3)c(=O)[nH]2)cc1,1,0,4,-10,-5,29*,4
Cc1ccc(C(=O)NC(NC(=O)c2ccc(C)cc2)C(Cl)Cl)cc1,2,-1,7,4,-5,24*,1
CC(=O)Nc1ccc(-c2ccnc3c2CC(C(=O)Nc2cccc(C(C)=O)c2)O3)cc1 (configuration not stated),1,.,.,.,.,.,.
Cn1c(SCC(=O)Nc2ccc(F)cc2)nc2c([nH]c3ccccc32)c1=O,-2,-4,6,4,11,21*,-1
CCC(=O)Nc1cccc(NC(=O)c2ccc3c(c2)OCO3)c1,-1,4,-37,-22,1,28*,1
Cc1ccc(CSc2nnc(-c3ccc4c(c3)OCO4)o2)cc1,-3,3,12,-2,-2,-9,.
CCN(C(=O)COC(=O)/C=C/c1ccc(OC)c(OC)c1)c1c(N)n(Cc2ccccc2)c(=O)[nH]c1=O,-1,.,.,.,.,20*,-2
O=C1c2ccccc2C(c2nnnn2Cc2ccccc2)N1Cc1cccnc1 (configuration not stated),0,.,.,.,.,.,.
CCCC(=O)Nc1cccc(NC(=O)c2ccc([N+](=O)[O-])cc2Cl)c1,5,-2,-11,-7,-4,-2,.
CC(=O)c1cn(CC(=O)Nc2ccc(C)cc2C)c2ccccc12,28,-3,-4,-11,-3,28*,8
C[n+]1c(-c2ccccc2)cc2c(=Cc3ccccc3)c3ccccc3n21,-5,.,.,.,.,-1,.
CC(C)C(c1nnnn1C1CCCC1)N1CCc2ccccc21 (configuration not stated),9,5,.,.,-1,-4,.
Cc1nnc(N/N=C/c2ccc(-c3ccc(Br)cc3)o2)n1N,-2,14,48,44,-1,1,.
C=CCn1c(SCC(=O)Nc2ccccc2OC)nc2c([nH]c3ccccc32)c1=O,1,2,37,21,30,44*,0
COc1cc(/C=C/C(=O)N(C)CC(=O)Nc2ccccc2SC)cc(OC)c1OC,-1,.,.,.,.,-12,.
CCc1ccc2oc(C(=O)NCC(c3ccc(OC)cc3)N3CCCCC3)c(C)c2c1 (configuration not stated),3,2,-8,-1,-1,21*,0
O=C1CN(C(=O)COC(=O)CCC(=O)c2ccc(F)cc2)c2ccccc2N1,-2,.,.,.,.,-14,.
O=C(Nc1ccc2oc(-c3ccncc3)nc2c1)c1ccc2c(c1)OCCO2,0,-4,1,1,1,46*,0
SMILES,MPTP block,HSP90 inh,HSF-1 act,HSF1 inh,Platelet DG rel,dFosB act-1,dFosB act-2
COc1cccc(C(=O)Nc2nnc(-c3ccc(OC)cc3OC)s2)c1,0,2,34,9,-5,39*,7
Cc1ccc(C(=O)CCC(=O)OCC(=O)N(CC(C)C)c2c(N)n(Cc3ccccc3)c(=O)[nH]c2=O)cc1,1,.,3,-1,-10,-8,.
Cc1n[nH]c(C)c1CCc1nc2c3ccccc3nc(SCC(=O)Nc3ccccc3F)n2n1,2,-4,-11,4,4,57*,6
COC(=O)Cc1c(C)c2ccc(OC3CCCCC3=O)c(C)c2oc1=O (configuration not stated),2,-1,17,4,-6,0,.
CCCCn1c(N)c(N(CCC(C)C)C(=O)C2CC(=O)N(c3cccc(SC)c3)C2)c(=O)[nH]c1=O (configuration not stated),-1,.,13,10,-5,40*,6
O=C(NC(=S)Nc1ccc2oc(=O)ccc2c1)c1cccc(Cl)c1,0,-5,13,5,2,88*,0
CCOc1cccc(/C=C(/C#N)c2nc3ccccc3[nH]2)c1OCC(=O)O,2,6,-43,-33,-8,-1,.
CC(=O)c1sc(NC(=O)c2ccc(F)c(F)c2)nc1C,-2,0,12,17,15,28*,1
NC(Cc1ccc(F)cc1)c1csc(Nc2nccc(C(F)(F)F)n2)n1 (configuration not stated),2,.,.,.,.,.,.
O=C(NC1CCCC1)c1cccc(Oc2ccccc2)c1,3,-2,16,10,-9,1,.
O=C(CSCc1ccc(Cl)cc1)N/N=C/c1c(Cl)cccc1Cl,3,-5,3,-2,-9,27*,1
Cc1ccc(C(C)C)c(OCC(=O)NNC(=O)Cn2[nH]c(=O)c3ccccc3c2=O)c1,2,.,.,.,.,35*,4
CC(=O)N1c2ccccc2C(C)(c2ccccc2)CC1(C)C (configuration not stated),0,2,-27,-3,-5,-3,.
Cc1cc(C)c(NC(=O)CSCc2nc3sc(C)c(C)c3c(=O)[nH]2)c(Cl)c1,0,.,.,.,.,32*,1
CN(C)S(=O)(=O)c1ccc(S(=O)(=O)NCc2ccc3c(c2)OCO3)cc1,0,1,-9,-2,-5,36*,-6
CS(=O)(=O)N1Cc2ccccc2CC1C(=O)OCC(=O)NCCc1ccc(S(N)(=O)=O)cc1 (configuration not stated),-3,.,.,.,.,-2,.
Fc1ccc(NC(=S)Nc2cccnc2)cc1,-2,-2,-4,-3,6,-3,.
COc1cccc(C(C2C(=O)CC(C)(C)CC2=O)C2C(=O)CC(C)(C)CC2=O)c1,1,1,-9,1,10,-12,.
CCOc1ccc(Nc2ccnc3cc(Cl)ccc23)cc1,31,-7,-4,-13,1,2,.
